HT1080-NT tox: qHTS for induction of synthetic lethality in tumor cells producing 2HG: qHTS for the HT-1080-NT fibrosarcoma cell line. Potency, µM (highest dose often 46.1 µM), without a hit: at the highest dose activity, negative = less viability, most hits filed as cytotoxic. HT-1080-NT fibrosarcoma viability, CellTiter-Glo ATP luminescence, 48 h. 360,000 tested, 1.6% active;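 also: NT is the 2HG producing partner of a matched IDH1 knockdown line; 0% = DMSO-treated cells and -100% = media-only wells without cells; nearly all actives have a fitted effect of over 55% in size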
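Fibrosarcoma NT cells, 750 per well in 5% FBS RPMI, were exposed to compound for 48 hours. Viability: CellTiter-Glo luminescence.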
HT1080 IDH1KD tx: qHTS for induction of synthetic lethality in tumor cells producing 2HG: qHTS for the HT-1080-IDH1KD cell line; Potency, µM (top dose mostly 46.1 µM), for inactives: top-dose activity, negative = toxicity, actives largely listed as cytotoxic; 360,000 tested, 2% active; HT-1080 IDH1 knockdown viability, ATP luminescence, 48 h;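 also: 0% = DMSO wells and -100% = cell-free medium wells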
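In this qHTS, HT-1080 cells depleted of IDH1 are exposed for 48 h at 37 °C to compound titrations. Toxicity is scored from CellTiter-Glo luminescence, with DMSO as full viability and medium alone as none.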
KB-3-1 cytotox: qHTS assay for MDR1-selective chemotherapeutics: Primary screen using the parental adenocarcinoma cell KB-3-1. AID 1347075, 2019. Potency, µM (highest dose often 46.1 µM), hits mostly cytotoxic. 400,000 tested, 1.4% active. KB-3-1 viability, CellTiter-Glo ATP luminescence, 72 h; also: nearly all actives have a fitted effect of over 60% in size
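KB-3-1 parental drug-naive adenocarcinoma cells in DMEM/10% FBS, incubated 72 h at 37 C with pin-transferred compounds across a concentration series. Viability by CellTiter-Glo luminescence; concentration-response curves fitted after normalization.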
DT40 TDP1 CPT: qHTS for Inhibitors of human tyrosyl-DNA phosphodiesterase 1 (TDP1): qHTS in cells in presence of CPT; chicken DT40 Tdp1-/-;hTDP1 cells + 20 nM CPT, ATP luminescence, 48 h; Potency, µM (doses to about 46.2 µM), inactives show at the highest dose activity change, negative = growth inhibition, hits mostly inhibitors; 420,000 tested, 12% active; also: nearly all actives have a fitted effect of over 55% in size
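Cell growth measured by CellTiter-Glo luminescence after a minimum 48 h, 37 C compound exposure with 20 nM CPT in Tdp1-knockout DT40 cells stably expressing hTDP1, seeded 400/well; qHTS titration format.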
DT40 TDP1 no CPT: qHTS for Inhibitors of human tyrosyl-DNA phosphodiesterase 1 (TDP1): qHTS in cells in absence of CPT. Potency, µM (titrated, usually from 46.2 µM), inactives show top-dose activity change, negative = growth inhibition, most hits filed as inhibitors. DT40 Tdp1-/- hTDP1 cells, no CPT, ATP luminescence, 48 h. 420,000 tested, 15% active. AID 686978, 2013; also: nearly all actives have a fitted effect of over 55% in size
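Luminescent ATP content (CellTiter-Glo) served as the growth readout. Knockout chicken DT40 cells expressing human TDP1 were exposed to compounds without camptothecin for a minimum 48 hr at 37 °C.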
KB-V1 cytotox: qHTS assay for MDR1-selective chemotherapeutics: Primary screen using the drug-selected MDR subline cells KB-V1; AID 1347076, 2019; 400,000 tested, 3.4% active; KB-V1 MDR cells viability, CellTiter-Glo, 72 h; Potency, µM (series often up to 46.1 µM), actives largely listed as cytotoxic; also: nearly all actives have a fitted effect of over 60% in size
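Cells of the MDR subline KB-V1 are plated, dosed with compound at multiple concentrations, and incubated 72 h at 37 degrees C; CellTiter-Glo is then added and luminescence read after 10 min.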
The depositor's hits bear a star; i = inactive; u = inconclusive; x = not tested or not shown; [ ] = another dose, or the depositor's remark. Only some compounds are listed: those with a hit (about 19% of all), similar ones and a draw of the others. Calls follow the shape of the dose curve; as a rule, active = well fitted curve in the direction sought with a large enough effect; inconclusive = small, poorly fitted or top-dose-only effect, or another doubt; inactive = no such curve, though single readings can be large; an effect the other way counts as inactive or inconclusive. Unless noted, % is scaled to controls: 0 for no effect and ±100 for the full control effect; potency is read from the fitted curve at half-maximal effect.

SMILES | HT1080-NT tox | HT1080 IDH1KD tx | KB-3-1 cytotox | DT40 TDP1 CPT | DT40 TDP1 no CPT | KB-V1 cytotox
COc1ccc(NC(=O)C(C)Sc2nnc3c4c(nc(-c5ccc(OC)cc5)n23)CC(C)(C)OC4)cc1 (stereo not drawn) | -2% | -1% | i | 21µM* | 15µM* | i
COCCNC(=O)c1cc2c(s1)-c1ccc(Cl)cc1SC2 | -16% | -24% | i | -17% | u | i
COc1ccc(/C=C/C(=O)Nc2nonc2NC(C)=O)cc1 | 7% | 14% | i | -4% | -28% | i
CC(=O)Nc1nc2c(s1)CCc1ccccc1-2 | 8% | 3% | i | 26% | 1% | u
c1ccc(-c2nnc3ccc(N4CCC5(CC4)OCCO5)nn23)cc1 | 8% | -2% | i | u | u | i
COc1cccc(CNc2nc3cc(-c4cccc(C(F)(F)F)c4)sc3c(=O)n2C)c1 | 7% | 8% | i | -26% | -39% | i
COc1cccc(C2(CC(=O)N3CCCOc4c(cccc4OC)C3)CC(=O)N(C)C2=O)c1 (stereo not drawn) | x | x | x | 6% | -23% | x
Cc1c(C(=O)Nc2ccc(Br)cc2F)oc2ccc(S(=O)(=O)N3CCC4(CC3)OCCO4)cc12 | x | x | x | -16% | u | x
CCOc1ccc(CNC(=O)CSc2c3c(nc4ccc(Cl)cc24)CCCC3)cc1 | x | x | x | -28% | -25% | x
CCN1C(=O)/C(=C\c2nc3ccccc3c(=O)n2-c2ccccc2)c2ccccc21 | -9% | u | u | 13µM* | 8.2µM* | u
Cc1cccc(Cn2c(SCc3ccc(C(=O)NCc4cccs4)cc3)nc3cccnc32)c1 | x | x | i | u | 15µM* | u
CN(c1ccc(C(=O)N2CCN(Cc3ccccc3)CC2)cc1)S(=O)(=O)c1ccccc1 | -16% | -11% | i | -28% | 15µM* | i
O=C(NC(=S)Nc1ccccc1N1CCCC1)c1cccs1 | -7% | -3% | i | 16µM* | 15µM* | i
CSCCC(NS(=O)(=O)c1ccc2c(c1)oc(=O)n2C)C(=O)N1CCN(c2cc(C)ccc2C)CC1 (stereo not drawn) | x | x | x | u | 23µM* | x
CCc1nnc(NS(=O)(=O)c2ccc(N=Cc3c(C)[nH]n(-c4ccc(C)c(C)c4)c3=O)cc2)s1 | u | 21µM* | u | 2.1µM* | 8.2µM* | u
CCc1nnc(SCC(=O)Nc2ccc(OC)c(OC)c2)c2cc3occc3n12 | x | x | i | -1% | -22% | i
COc1cccc2sc(N(CCCN(C)C)C(=O)c3ccc(S(=O)(=O)N4CCCc5ccccc54)cc3)nc12 | 18µM* | u | u | u | u | u
NCCNCCN | x | x | x | 17% | 3% | x
CC(C)NC(=O)Cn1c(SCC(=O)N2CCc3ccccc3C2)nc2ccccc21 | 14% | 8% | i | -4% | -11% | 12µM*
CCOC(=O)C(=C1Nc2ccccc2N1)n1c(-c2ccco2)nc2ccccc21 | -6% | -2% | i | 7.3µM* | u | i
COCCN1C(=O)COc2ccccc2C1C(=O)NC1CCCCC1 (stereo not drawn) | 19% | 6% | i | -3% | -25% | i
CCc1nc2ccc(C(=O)NCc3ccccc3OC)cn2c1N(C)C(=O)Cc1ccccc1 | 5% | 0% | i | u | u | i
COc1ccccc1CNc1ncncc1-c1ccccc1CN(C)C | x | x | x | -8% | u | x
CC1(C)Cc2nc3sc(C(=O)NCCCO)c(N)c3cc2CS1 | 1% | -1% | i | 0% | -19% | i
Cc1cccc(N(Cc2cc3ccccc3[nH]c2=O)C(=O)c2cccs2)c1 | -29% | -2% | i | u | 23µM* | i
SMILES | HT1080-NT tox | HT1080 IDH1KD tx | KB-3-1 cytotox | DT40 TDP1 CPT | DT40 TDP1 no CPT | KB-V1 cytotox
CN1C[C@@H]2[C@@H]3C(=O)N(Cc4ccccc4)C(=O)[C@@H]3[C@](Cc3ccccc3)(C1=O)N2C(=O)c1ccc(Cl)c(Cl)c1 | -1% | 6% | i | u | u | u
CCOC(=O)c1[nH]c2ccc(F)cc2c1NC(=O)C(C)N1CCc2cc(OC)c(OC)cc2C1 (stereo not drawn) | u | 16µM* | 16µM* | u | u | u
COc1cccc(C#Cc2cnc3c(c2)C(=O)N([C@@H](C)CO)C[C@H](C)[C@H](CN(C)C(=O)C2CCC2)O3)c1 | 11% | -11% | i | u | 13µM* | i
CC1(C(=O)Nc2ccc3c(c2)OCO3)CCN1Cc1cccc2c1OCO2 (stereo not drawn) | -19% | -7% | u | u | u | u
CCn1cc(S(=O)(=O)CC(=O)Nc2ccc(OC)cc2)c2ccccc21 | -3% | -2% | i | -26% | -30% | u
CC(=O)Nc1ccc(NC(=O)CCCN2C(=O)C(c3ccccc3)Oc3cccnc32)cc1 (stereo not drawn) | -10% | -3% | i | -25% | u | i
CN(C1CCCCC1)S(=O)(=O)c1ccc2[nH]c(=O)oc2c1 | -24% | -6% | i | 1% | -34% | u
CCc1ccc(CCC(=O)Nc2ccc(OC)cc2)o1 | -27% | u | i | -14% | -25% | i
COc1ccc(OCCn2cc(/C(N)=N/O)c3ccccc32)cc1 | 5% | 5% | i | -17% | u | i
Cc1cc(C)c(S(=O)(=O)NCC(c2ccco2)N2CCOCC2)c(C)c1 (stereo not drawn) | x | x | i | u | u | i
Cc1ccc(C(CNS(=O)(=O)c2ccc([N+](=O)[O-])cc2)N2CCN(C)CC2)cc1 (stereo not drawn) | -19% | -3% | i | -23% | u | i
Cc1ccc(-n2ncc(C(=O)Nc3ccc4c(c3)OCCO4)c2C2CCN(C(=O)OC(C)(C)C)CC2)cc1 | x | x | i | 21µM* | 21µM* | i
c1ccc2c(C3=NNC(=NC4CC4)SC3)c[nH]c2c1 | -15% | -3% | i | u | u | i

Screening results: PubChem, National Center for Advancing Translational Sciences (NCATS)
